Test results reported in PubChem BioAssay (NCI).
About 83,000 compounds went through this panel and 20% of them were active in at least one assay; those are over-represented in the sample as a whole.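 Compound tested at a single concentration for 48 hours in 96-well plates; a percent growth value below 10 was scored as active.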 Values without a mark were called inactive. The source made the active and inactive calls.

test system: HS 578T breast; test: NCI-60 one-dose screen, 48 h (100 = growth as untreated, 0 = no growth, -100 = all killed); settings: 10 µM unless noted

SMILES | growth
O=C(NCCCN1CCOCC1)c1cccc(N2C(=O)/C(=C/c3ccc(F)cc3)SC2=S)c1 | 82.2%
CC(C)NC1CCC(Nc2ccnc3cc(Cl)ccc23)CC1 (centres undefined) | 96.6%
Fc1ccc(-c2nn(-c3ccccc3)cc2-c2nc3ccccc3o2)cc1 | 82%
COc1ccc(C/C(C)=C(/c2ccc(OCCN3CCCCC3)cc2)c2ccc(OC(=O)NCc3ccccc3)cc2)cc1 | -57.6% (active)
Cn1cc(-c2nonc2-c2c[nH]c3ccc(Br)cc23)c2cc(Br)ccc21 | 31.6%
Cn1c(=O)c2c(nc(NC3=NS(=O)(=O)c4ccccc43)n2CC(=O)N2CCc3ccccc32)n(C)c1=O | 97%
Clc1ccc(Nc2nnc(COc3ccccc3)c3ccccc23)cc1 | 14.4%
O=[N+]([O-])c1ccc(S(=O)(=O)N2CCN(C3=NS(=O)(=O)c4ccccc4N3c3ccccc3)CC2)cc1 | 109%
CCNC(=O)c1[nH]cc(-c2ccccc2)c1-c1cc(OC)c2c(c1OC)OCO2 | 93.2%
COCCn1c(-c2csc(-c3cn(C)c4ccc(OC)cc34)n2)cc2cccnc21 | 58.5%
S=C(Nc1ccc(-c2nc(N3CCOCC3)c3cccn3n2)cc1)Nc1cccnc1 | 12.8%
COc1cc(CNC(=O)CCCC/C=C/C(C)C)ccc1OCc1nnc(Nc2ccc([N+](=O)[O-])cc2)o1 | 63.2%
N#CC1=C(c2ccc(Cl)cc2)Nc2c(c(-c3ccc(Cl)cc3)nn2-c2ccccc2)C12C(=O)Nc1ccc(Cl)cc12 (centres undefined) | 57.1%
CCOC(=O)/C=C1\S/C(=N\Nc2cc(=O)[nH]c3ccc(Cl)cc23)N(c2ccccc2)C1=O | 99.8%
COc1cccc(NC(=O)Cn2cc(CN3CCN(c4ccnc5cc(Cl)ccc45)CC3)nn2)c1 | 80.8%
COc1cc(N2C(=O)[C@H](O)C2c2ccc(SC)cc2)cc(OC)c1OC (some centres undefined) | 34.9%
CSc1nnc(-c2cnn3c2NC(c2ccccc2)C3)n1-c1ccc(C(F)(F)F)cc1 (centres undefined) | 64.7%
N=C(N)c1ccc(-c2ccc(-c3ccc(F)cc3)o2)o1 | 30.5%
CC1=NN(c2nc(SCC(=O)Nc3nc4ccc(C)cc4s3)nc(-c3ccccc3)c2C#N)C(=O)C1 | 90.5%
C/C(Nc1ccc(Cl)c(Cl)c1)=C1\CCOC1=O | 98%

SMILES | growth
N#Cc1cccc(-c2c(-c3ccc4ccccc4c3)oc3ccccc3c2=O)c1 | 69%
CC(C)N1CCN(Cc2ccc3c(NNC(=O)c4ccccc4)nc4cc(F)ccc4n23)CC1 | 75.8%
O=S(=O)(NCCCNc1nccc(-c2c(-c3ccc(F)c(O)c3)nc3occn23)n1)c1ccccc1 | 87.3%
O=C1NCCC12CCN(c1c(Cl)cncc1-c1ccc(O)cc1)CC2 | 101%
Cc1cccnc1NC(=S)Nc1ncccc1C | 111%
COc1ccc2c3c([nH]c2c1)C(=O)c1nc(C)ccc1C3=O | 84.9%
CC1Cc2c(Cl)ncnc2N(C)c2ccc(F)cc21 (centres undefined) | 64.1%
O=C1c2cc(Cl)ccc2S(=O)(=O)c2c(NCCCNCCO)nc3ccccc3c21 | -2.81% (active)
O=C(c1ccc(Cl)cc1)N1CCN(c2ccnc3cc(Cl)ccc23)CC1 | 99.3%
Cc1nnc(NC(=O)c2nc(S(=O)(=O)Cc3ccc(F)cc3)ncc2Cl)s1 | 93.1%
COc1ccc2[nH]cc(-c3nc(-c4cn(C)c5c(Cl)nccc45)cs3)c2c1 | 54.3%
COc1ccc(/C(C)=C(/c2ccc(OCCCN(C)C)cc2)c2ccc(OC(=O)Cc3ccccc3)cc2)cc1 | 56.5%
CCOc1nc(-c2ccccc2)cc2c(O)c(C(=O)NN)[nH]c(=O)c12 | 87.6%
Cn1c(=O)c2[nH]c(N/N=C/c3ccccc3Br)nc2n(C)c1=O | 161%
Clc1ccc(Sc2cnc(-c3ccccc3)o2)cc1 | 99.1%
O=C(Nc1nn(-c2ccc(Cl)cc2Cl)nc1-c1ccccc1)c1ccccc1 | 105%
Cc1ccc(/C=N/Nc2nc(Nc3ccccc3)nc(-n3nc(C)cc3C)n2)cc1 | 78.9%
O=C(Nc1cc(Cl)ccc1O)c1ccc(Nc2ccnc(C(F)(F)F)c2)cc1 | 49.9%
CC(C)(C)c1cc(-c2nc3ccc(N4CCN(S(C)(=O)=O)CC4)cc3[nH]2)cc(C(C)(C)C)c1O | 86.4%
